Data: the supplement of paper PMC11732987, “Enantioselective OTUD7B fragment discovery through chemoproteomics screening and high-throughput optimisation” (Communications Chemistry, 2025)

Experiments:
Test in all cases: log2 ratio of Biotin-Ahx-Ub-VS probe labelling (fragment/DMSO); higher = less target engagement (more negative = stronger competition), active = hit call of the paper (q ≤ 0.05, log2 ratio ≤ -1)
Settings in all cases: compound concentration: 200 uM; treatment time: 3 h
USP19 = molecular target: T1, USP19 (UniProt O94966)
T1 sequence (whole entry): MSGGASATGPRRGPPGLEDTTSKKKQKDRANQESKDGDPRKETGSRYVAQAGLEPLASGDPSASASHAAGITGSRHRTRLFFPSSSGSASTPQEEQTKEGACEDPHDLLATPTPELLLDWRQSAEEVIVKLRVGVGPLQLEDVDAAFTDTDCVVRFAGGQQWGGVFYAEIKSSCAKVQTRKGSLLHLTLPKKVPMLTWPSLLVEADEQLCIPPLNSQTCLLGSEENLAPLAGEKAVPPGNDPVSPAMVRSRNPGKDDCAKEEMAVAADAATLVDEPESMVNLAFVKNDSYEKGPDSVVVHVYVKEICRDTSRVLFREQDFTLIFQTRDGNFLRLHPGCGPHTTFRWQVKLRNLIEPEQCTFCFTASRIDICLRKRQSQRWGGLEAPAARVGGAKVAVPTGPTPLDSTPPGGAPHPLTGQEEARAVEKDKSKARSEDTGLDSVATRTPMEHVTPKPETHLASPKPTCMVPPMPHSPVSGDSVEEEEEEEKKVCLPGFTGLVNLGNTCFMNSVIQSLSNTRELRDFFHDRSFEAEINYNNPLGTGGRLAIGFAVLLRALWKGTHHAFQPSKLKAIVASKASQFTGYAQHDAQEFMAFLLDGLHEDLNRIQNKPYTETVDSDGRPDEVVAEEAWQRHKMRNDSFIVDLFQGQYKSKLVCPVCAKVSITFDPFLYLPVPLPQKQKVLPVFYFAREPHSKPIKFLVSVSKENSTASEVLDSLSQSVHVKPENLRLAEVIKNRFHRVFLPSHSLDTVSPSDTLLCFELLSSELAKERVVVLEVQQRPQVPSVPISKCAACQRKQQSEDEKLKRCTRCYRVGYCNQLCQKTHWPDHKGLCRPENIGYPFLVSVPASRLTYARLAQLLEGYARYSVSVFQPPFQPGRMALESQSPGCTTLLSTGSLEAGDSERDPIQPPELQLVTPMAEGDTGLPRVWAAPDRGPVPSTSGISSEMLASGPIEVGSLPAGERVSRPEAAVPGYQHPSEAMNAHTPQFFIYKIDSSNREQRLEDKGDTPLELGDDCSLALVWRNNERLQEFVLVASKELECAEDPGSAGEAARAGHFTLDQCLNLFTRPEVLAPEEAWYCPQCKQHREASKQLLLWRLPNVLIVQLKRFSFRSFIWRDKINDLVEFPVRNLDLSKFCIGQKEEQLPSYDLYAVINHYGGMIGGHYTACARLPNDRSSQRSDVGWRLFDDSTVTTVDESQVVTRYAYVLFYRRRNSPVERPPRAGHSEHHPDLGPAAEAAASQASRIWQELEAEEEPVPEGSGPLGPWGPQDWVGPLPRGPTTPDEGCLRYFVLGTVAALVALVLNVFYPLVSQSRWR
Summary of the method: (§1)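 HEK293T lysate (495 µg per sample, in Tris/CHAPS/IGEPAL buffer with protease inhibitors) was exposed in triplicate for 3 h to fragment at 200 µM or to vehicle, then to Biotin-Ahx-Ub-VS at 0.5 µM final for 1 h. Labelled DUBs were enriched on NeutrAvidin, digested with LysC and trypsin, and analysed by diaPASEF LC-MS/MS. Spectronaut label-free quantities were normalised to the global median, and values are average log2 ratios of fragment over vehicle from an unpaired t-test. Only proteins with ≥2 unique peptides were used.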

USP22 = molecular target: T2, USP22 (UniProt Q9UPT9)
T2 sequence (whole entry): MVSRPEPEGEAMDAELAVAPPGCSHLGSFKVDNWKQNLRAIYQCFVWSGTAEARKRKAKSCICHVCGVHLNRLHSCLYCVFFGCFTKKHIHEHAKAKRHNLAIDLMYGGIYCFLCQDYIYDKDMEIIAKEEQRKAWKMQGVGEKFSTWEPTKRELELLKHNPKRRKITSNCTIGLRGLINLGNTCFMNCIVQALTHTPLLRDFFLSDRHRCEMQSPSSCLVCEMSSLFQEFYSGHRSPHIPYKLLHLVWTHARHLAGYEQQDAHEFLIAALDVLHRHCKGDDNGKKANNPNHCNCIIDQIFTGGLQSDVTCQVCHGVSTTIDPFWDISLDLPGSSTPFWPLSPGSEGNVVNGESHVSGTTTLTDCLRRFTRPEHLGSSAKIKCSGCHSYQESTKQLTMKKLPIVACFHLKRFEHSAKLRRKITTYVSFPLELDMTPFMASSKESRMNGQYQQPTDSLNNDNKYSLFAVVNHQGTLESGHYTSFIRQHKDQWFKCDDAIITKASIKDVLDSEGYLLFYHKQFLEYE
Summary of the method: as §1

USP24 = USP24 (UniProt Q9UPU5)
Summary of the method: as §1

USP25 = molecular target: T3, USP25 (UniProt Q9UHP3)
T3 sequence (whole entry): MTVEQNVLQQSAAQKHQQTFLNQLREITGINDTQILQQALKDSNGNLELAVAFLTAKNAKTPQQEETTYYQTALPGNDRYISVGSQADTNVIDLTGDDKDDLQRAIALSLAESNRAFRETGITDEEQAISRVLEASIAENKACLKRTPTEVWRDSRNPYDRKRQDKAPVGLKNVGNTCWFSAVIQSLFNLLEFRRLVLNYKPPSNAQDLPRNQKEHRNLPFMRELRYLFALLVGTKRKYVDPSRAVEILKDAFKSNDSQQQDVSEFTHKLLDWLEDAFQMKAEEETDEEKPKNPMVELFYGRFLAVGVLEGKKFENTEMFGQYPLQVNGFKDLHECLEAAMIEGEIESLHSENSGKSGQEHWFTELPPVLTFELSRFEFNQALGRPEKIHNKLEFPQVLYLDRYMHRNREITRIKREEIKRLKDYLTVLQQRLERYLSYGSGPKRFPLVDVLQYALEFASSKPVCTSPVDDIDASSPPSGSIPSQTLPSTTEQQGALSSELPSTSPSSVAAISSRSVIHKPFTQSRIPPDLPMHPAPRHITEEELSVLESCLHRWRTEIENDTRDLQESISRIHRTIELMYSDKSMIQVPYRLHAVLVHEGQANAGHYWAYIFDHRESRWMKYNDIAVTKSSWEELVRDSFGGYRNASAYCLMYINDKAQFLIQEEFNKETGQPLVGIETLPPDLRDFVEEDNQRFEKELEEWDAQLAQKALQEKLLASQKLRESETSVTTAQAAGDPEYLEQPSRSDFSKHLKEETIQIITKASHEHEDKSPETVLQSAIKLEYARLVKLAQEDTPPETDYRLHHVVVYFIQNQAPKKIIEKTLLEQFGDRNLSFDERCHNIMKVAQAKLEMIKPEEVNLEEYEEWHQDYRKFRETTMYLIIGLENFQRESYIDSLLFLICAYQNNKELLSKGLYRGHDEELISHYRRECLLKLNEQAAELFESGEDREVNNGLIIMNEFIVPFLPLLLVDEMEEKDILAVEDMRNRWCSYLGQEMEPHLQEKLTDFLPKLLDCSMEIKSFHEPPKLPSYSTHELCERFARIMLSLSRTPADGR
Summary of the method: as §1

USP28 = molecular target: T4, USP28 (UniProt Q96RU2)
T4 sequence (whole entry): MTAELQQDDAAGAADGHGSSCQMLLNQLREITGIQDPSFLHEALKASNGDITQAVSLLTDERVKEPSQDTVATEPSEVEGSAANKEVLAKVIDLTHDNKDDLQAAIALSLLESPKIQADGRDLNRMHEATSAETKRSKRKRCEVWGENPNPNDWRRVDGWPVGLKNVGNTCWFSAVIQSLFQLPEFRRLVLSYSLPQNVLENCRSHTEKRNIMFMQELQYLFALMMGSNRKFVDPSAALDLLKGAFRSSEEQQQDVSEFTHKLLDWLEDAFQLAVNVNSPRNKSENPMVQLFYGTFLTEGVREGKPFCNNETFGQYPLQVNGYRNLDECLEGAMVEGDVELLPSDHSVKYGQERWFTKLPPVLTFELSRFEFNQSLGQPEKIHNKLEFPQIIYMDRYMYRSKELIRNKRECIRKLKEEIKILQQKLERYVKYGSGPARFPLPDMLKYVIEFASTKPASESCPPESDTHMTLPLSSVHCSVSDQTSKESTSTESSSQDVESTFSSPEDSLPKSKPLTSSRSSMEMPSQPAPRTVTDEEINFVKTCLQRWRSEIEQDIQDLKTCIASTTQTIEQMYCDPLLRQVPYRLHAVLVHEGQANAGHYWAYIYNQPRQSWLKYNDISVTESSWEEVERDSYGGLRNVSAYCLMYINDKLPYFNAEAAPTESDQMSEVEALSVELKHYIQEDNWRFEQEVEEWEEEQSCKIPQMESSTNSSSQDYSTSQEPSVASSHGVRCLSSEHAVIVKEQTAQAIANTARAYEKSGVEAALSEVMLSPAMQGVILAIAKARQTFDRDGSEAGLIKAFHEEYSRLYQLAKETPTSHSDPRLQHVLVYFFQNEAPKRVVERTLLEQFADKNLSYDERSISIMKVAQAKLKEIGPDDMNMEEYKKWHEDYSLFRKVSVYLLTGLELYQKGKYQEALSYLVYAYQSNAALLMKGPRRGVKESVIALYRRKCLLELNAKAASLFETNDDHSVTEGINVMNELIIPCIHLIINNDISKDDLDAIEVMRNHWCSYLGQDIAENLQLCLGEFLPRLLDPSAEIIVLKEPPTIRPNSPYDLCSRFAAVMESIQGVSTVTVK
Summary of the method: as §1

Measured: log2 ratio of Biotin-Ahx-Ub-VS probe labelling

Chain of USP24 (Q9UPU5 whole entry): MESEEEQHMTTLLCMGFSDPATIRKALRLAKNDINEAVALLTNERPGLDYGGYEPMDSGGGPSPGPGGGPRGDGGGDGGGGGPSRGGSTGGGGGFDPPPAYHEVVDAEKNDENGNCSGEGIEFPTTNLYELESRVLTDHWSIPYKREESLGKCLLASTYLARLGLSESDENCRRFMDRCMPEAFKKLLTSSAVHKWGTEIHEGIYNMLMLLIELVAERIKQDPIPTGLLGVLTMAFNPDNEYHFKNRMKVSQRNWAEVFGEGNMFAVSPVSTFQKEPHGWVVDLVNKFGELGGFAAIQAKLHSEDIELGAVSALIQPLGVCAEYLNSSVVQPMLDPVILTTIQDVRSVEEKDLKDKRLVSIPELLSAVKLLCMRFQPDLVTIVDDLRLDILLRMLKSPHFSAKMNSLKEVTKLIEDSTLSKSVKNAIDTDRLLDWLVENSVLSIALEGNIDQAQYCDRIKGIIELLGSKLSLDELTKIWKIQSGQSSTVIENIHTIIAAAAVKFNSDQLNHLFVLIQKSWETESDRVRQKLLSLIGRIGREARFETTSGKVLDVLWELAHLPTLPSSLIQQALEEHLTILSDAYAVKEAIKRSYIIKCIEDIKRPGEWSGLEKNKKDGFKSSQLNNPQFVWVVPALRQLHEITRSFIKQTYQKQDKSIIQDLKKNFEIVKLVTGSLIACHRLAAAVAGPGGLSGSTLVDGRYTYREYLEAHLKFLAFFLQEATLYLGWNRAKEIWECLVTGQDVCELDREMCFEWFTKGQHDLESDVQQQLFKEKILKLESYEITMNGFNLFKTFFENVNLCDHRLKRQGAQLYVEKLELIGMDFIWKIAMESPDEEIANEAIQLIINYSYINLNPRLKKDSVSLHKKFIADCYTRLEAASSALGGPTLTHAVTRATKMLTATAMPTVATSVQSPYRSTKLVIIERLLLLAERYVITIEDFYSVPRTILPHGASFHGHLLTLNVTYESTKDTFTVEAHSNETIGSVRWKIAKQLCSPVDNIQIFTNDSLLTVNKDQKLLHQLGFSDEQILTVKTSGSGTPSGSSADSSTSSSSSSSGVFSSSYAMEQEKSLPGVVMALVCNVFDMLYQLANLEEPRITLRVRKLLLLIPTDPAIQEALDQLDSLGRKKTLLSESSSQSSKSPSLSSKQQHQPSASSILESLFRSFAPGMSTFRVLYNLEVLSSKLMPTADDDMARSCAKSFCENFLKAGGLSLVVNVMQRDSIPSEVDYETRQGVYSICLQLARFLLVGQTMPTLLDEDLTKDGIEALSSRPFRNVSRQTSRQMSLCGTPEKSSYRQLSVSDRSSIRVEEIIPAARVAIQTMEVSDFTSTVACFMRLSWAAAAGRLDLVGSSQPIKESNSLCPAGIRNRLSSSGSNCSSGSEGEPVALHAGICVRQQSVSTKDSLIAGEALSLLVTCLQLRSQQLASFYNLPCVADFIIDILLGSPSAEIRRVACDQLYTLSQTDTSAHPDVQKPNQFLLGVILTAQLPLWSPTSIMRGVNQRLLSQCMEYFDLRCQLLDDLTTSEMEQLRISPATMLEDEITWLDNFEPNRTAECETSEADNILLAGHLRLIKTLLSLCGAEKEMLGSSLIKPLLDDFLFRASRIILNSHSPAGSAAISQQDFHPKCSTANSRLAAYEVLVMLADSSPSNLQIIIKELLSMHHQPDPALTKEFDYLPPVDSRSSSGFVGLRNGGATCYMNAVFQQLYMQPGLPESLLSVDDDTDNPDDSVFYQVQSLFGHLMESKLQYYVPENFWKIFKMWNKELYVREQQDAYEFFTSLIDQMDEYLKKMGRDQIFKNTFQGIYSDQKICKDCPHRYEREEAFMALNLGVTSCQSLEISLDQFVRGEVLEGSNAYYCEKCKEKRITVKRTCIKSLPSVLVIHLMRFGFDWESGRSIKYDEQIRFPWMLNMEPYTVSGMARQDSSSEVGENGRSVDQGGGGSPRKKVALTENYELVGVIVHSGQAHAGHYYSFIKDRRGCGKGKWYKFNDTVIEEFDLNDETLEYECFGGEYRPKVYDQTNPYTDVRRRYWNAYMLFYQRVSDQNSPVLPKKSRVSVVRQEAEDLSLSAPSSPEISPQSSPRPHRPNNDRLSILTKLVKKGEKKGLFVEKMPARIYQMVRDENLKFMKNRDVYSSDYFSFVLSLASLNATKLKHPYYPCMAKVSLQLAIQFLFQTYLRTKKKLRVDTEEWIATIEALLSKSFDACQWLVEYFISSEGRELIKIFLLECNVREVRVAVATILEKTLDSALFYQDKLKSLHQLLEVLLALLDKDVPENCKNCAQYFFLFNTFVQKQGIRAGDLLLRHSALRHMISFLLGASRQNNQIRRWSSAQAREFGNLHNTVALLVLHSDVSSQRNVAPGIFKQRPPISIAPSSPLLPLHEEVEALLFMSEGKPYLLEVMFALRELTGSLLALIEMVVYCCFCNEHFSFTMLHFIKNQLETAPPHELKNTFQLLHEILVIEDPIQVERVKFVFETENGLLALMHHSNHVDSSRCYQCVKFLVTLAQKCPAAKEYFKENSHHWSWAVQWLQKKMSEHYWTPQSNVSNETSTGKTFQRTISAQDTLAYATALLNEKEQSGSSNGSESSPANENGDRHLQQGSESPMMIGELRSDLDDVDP

O=C(CN1CCN(C(=O)CCl)CC1)Nc1cccc(F)c1
inactive: USP19 -0.265 | USP22 0.00778 | USP24 -0.335 | USP25 -0.473 | USP28 -0.428
